HSV augment: enhancers of HSV replication in host cells, fold increase, host cell viability | HSV replication augmentation in cells | maximum fold increase | 0.005% of 220,000 active | AID 1956, 2009; in the data active = maximum fold increase above about 1.5; inconclusive = no clear call, values can overlap the other calls; tested in PC3 cells
Efa HMGR inh: inhibitors of E. faecalis class II HMGR, primary screen, biochemical, Enterococcus faecalis. AID 1066, 2008. purified E. faecalis HMGR, NADPH absorbance 340 nm kinetic. 0.41% of 190,000 active. inhibition, % at 10 µM. HMG-CoA reductase (Enterococcus faecalis, mvaE);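 active = inhibition above a set limit, the median over all tested compounds plus 3 SD, cut at about 9.5% in these data; inconclusive = no clear call, values can overlap the other calls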;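 note: enzyme runs in reverse so mevalonate oxidation gives rising NADPH absorbance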
Calpain2 inh: inhibitors of pig calpain II, primary screen, biochemical, fluorogenic peptide substrate, 1536-well; purified calpain II, 30 min; inhibition, % at 16 µM; 0.37% of 220,000 active; AID 1236, 2008;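 active = inhibition above about 50%, limit read from the data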
Arbovirus anti: antivirals against arbovirus infection, primary screen, cell-based, full library, 10K replicate subset; AID 1251, 2008; 0.37% of 200,000 active; arbovirus infection cell-based antiviral screen; inhibition, % at 10 µM; in the data active = inhibition above about 30%
ROMK primary: ROMK potassium channel modulators, primary screen, cell-based, thallium flux, MLSMR library; Tet-inducible ROMK, thallium flux fluorescence; actives lie on both sides; B-score at 10 µM; 2% of 130,000 active; AID 1918, 2009;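 active = signal ratio slope over the read window, or its plate-corrected B-score, at least 3 SD from the plate mean, either direction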;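 note: B-score of the F/F0 ratio slope over 7 to 12 s after thallium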
Target sequence (P48048 whole entry, looked up): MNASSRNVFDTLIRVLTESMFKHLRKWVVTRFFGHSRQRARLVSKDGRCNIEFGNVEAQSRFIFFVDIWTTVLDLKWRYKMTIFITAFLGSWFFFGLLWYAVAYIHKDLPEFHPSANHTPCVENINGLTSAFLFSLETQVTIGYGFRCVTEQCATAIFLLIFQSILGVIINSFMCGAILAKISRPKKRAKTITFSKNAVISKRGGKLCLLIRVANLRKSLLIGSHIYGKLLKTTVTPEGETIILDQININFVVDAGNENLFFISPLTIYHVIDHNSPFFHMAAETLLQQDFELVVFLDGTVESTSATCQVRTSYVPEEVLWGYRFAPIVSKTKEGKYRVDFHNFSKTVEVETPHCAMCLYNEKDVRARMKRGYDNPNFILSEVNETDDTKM
ROMK retest: ROMK channel modulator hit retest, confirmation, cell-based, thallium flux, duplicate, resupplied hits; 54% of 3,000 active; AID 1917, 2009; fluorescence ratio; hits give low values; shares compounds with ROMK primary; normalized thallium flux (F/F0 slope) at 10 µM;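 active = Flux at 10 µM at least 3 SD below or above vehicle control mean in one or both replicates; inconclusive = no clear call, values can overlap the other calls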
Numbers stand for hits; 0 = inactive; ? = inconclusive; - = not tested or not shown. Sampled rows, rich in hits. Any-hit rate of the full collection: about 2.1%.

SMILES	HSV augment	Efa HMGR inh	Calpain2 inh	Arbovirus anti	ROMK primary	ROMK retest
COc1ccccc1OCCCCOc1ccccc1C(C)=O	0	0	0	0	0	-
O=c1[nH][nH]c(=S)n1-c1ccccc1C(F)(F)F	0	-	0	-	0	-
COc1ccc(-c2nc(CN3CCC(C(=O)N4CCc5ccccc54)CC3)c(C)o2)cc1OC	0	0	0	0	-	?
C=C(C)COc1ccc(-c2[nH]ncc2-c2ccc(OC)cc2)c(O)c1	0	-	0	-	-	-
CCN1CC=C2C(C1)C(c1ccc(Cl)s1)C(C#N)=C(N)C2(C#N)C#N (configuration not stated)	-	0	0	0	-	0.039
N#C/C(=C/c1ccc(N2CCOCC2)o1)c1ccc(Cl)cc1	-	0	0	0	-	0.051
COC(=O)[C@H](CC(C)C)NC(=O)Nc1ccc(S(N)(=O)=O)cc1	0	-	0	-	0	-
CCn1c(/C=C/N(C(C)=O)c2ccccc2)[n+](CCCS(=O)(=O)[O-])c2cc(Cl)c(Cl)cc21	0	0	0	0	0	-
CCN(CC)C(=O)Cn1c(=O)c2ccccc2n2c(=S)sc(-c3cccc(C)c3)c12	0	0	0	0	-	0.049
CCOc1ccc(/C=C2\SC(=O)N(c3ccc(O)cc3)C2=O)cc1OC	0	-	0	-	0	-
O=C(NCC(=O)N(Cc1cccs1)C(C(=O)NC1CCCC1)c1cccnc1)c1ccco1 (configuration not stated)	0	0	0	0	-	-
COc1ccc(CNc2nc3ccccc3n2C)c(OC)c1	0	0	0	0	-7.6	0
COc1ccccc1CNC(=O)C/C(C)=N/NC(=O)COc1ccc(C)cc1Br	0	0	0	0	2.8	0
COc1ccc(-c2nc3ccccc3c(=O)o2)cc1OC	0	0	0	0	-	-
Cc1cc(NC(=O)/C=C/C(=O)N(CC(=O)NC2CCCC2)c2cccc3ccccc23)no1	0	0	0	0	-4	0.056
O=Cc1ccc(-c2ccccc2OC(F)(F)F)o1	0	0	0	0	3.8	0.11
CCOC(=O)C(CC)Sc1nc2c(cnn2-c2ccccc2)c(=O)[nH]1 (configuration not stated)	0	0	0	0	-	-
COc1ccccc1NC(=O)Cn1c2ccccc2c2nc3n(c(=O)c21)CCS3	0	0	0	0	0	-
C=CCN=C1S/C(=C\c2ccc(N(C)C)cc2)C(=O)N1CC=C	0	-	0	-	-	-
CC(C)N(c1ccccc1)c1ccc(NC(=O)COC(=O)CCN2C(=O)c3cccc([N+](=O)[O-])c3C2=O)cc1	0	0	0	0	0	-
COc1ccc(CC(=O)NCCc2ccc(S(N)(=O)=O)cc2)cc1	-	0	0	0	1.53	0
Nc1nonc1C(=O)NCCNCc1cc(Br)ccc1OCc1ccccc1F	0	0	75	0	-4.2	0.049
Cn1c(=O)c2c(nc(Br)n2CCCc2ccccc2)n(C)c1=O	0	0	0	0	-4.13	0.0633
Cc1ccccc1N1C(=O)C(Oc2ccc(Cl)cc2)C1CNCCCOC(C)C (configuration not stated)	0	0	0	0	-3.2	0.059
CCN(CC)Cc1c(O)ccc2c([N+](=O)[O-])c(C)n(-c3ccc(OC)cc3)c12	0	0	0	0	-4.8	?
SMILES	HSV augment	Efa HMGR inh	Calpain2 inh	Arbovirus anti	ROMK primary	ROMK retest
CC(NCC(O)COC1CCC(C(C)(C)C)CC1)c1ccccc1 (configuration not stated)	0	0	0	0	-2.3	0.058
Cc1ccc(C(C)C)c(OCC(=O)Nc2ccccc2N2CCN(C)CC2)c1	0	0	0	0	-2.9	0.066
COc1cc(NC(=O)CN2CCN(c3ccccc3O)CC2)c(C)cc1[N+](=O)[O-]	0	0	0	0	-4.4	0.049
CC(C)n1c(=O)[nH]c2ccccc21	0	0	0	0	-	-
Cc1cc(C(=O)NNC(=O)NC(C)C)no1	0	-	0	-	0	-
Cc1ccc(NC(=O)c2noc3c2CCc2ccccc2-3)cc1	0	0	0	0	0	-
COc1cc(/C=C2\COC/C(=C\c3ccc(O)c(OC)c3)C2=O)ccc1O	0	-	0	-	-	-
Cc1cc(NS(=O)(=O)c2ccccc2)c(C)c(Cl)c1O	0	0	0	0	-	-
CC1C/C(=C/c2ccncc2)C(=O)/C(=C/c2ccncc2)C1 (configuration not stated)	0	0	0	0	-1.8	0.05
O=S(=O)(Nc1cc(Sc2ncn[nH]2)c(O)c2ccccc12)c1ccccc1	0	0	0	0	-4.34	0.0464
N#CCc1c(C#N)c(N)nc(N2CCCC(O)C2)c1C#N (configuration not stated)	0	0	0	0	0	-
N=C1C(c2ccccc2)=C(O)CN1c1cccc2ccccc12	0	0	0	0	-	-
CC1(CC(=O)N/N=C/c2cc([N+](=O)[O-])c(O)cc2O)OCCO1	0	0	0	0	0	0
N=c1oc2ccc3ccccc3c2cc1-c1nc(-c2ccccc2)cs1	0	0	0	0	-	0.048
CCn1c(=O)n(CC)c2cc(S(=O)(=O)N3CCc4ccccc43)ccc21	0	0	0	0	-	?
COCCNC(=O)Cn1cc(C(=S)N2CCOCC2)c2ccccc21	0	0	0	0	0	-
COc1ccc(Cn2nnnc2C(c2cc3cc(C)ccc3[nH]c2=O)N2CCN(C)CC2)cc1 (configuration not stated)	0	0	0	0	0	0
CCc1ccc(C(=O)COC(=O)c2cccnc2Cl)cc1	0	0	0	0	-	-
COc1cc(/C=N/NC(=O)C(=O)/C=C2\NC(C)(C)Cc3ccccc32)ccc1O	0	-	0	-	2.15	0
O=S(=O)(c1cccc2cccnc12)N1CCN(Cc2ccccc2)CC1	0	0	0	0	0	-
O=C(c1cc(N2C(=O)C3C4CCC(C4)C3C2=O)ccc1Cl)N1CCN(c2ccc(F)cc2)CC1 (configuration not stated)	0	0	0	0	-5	0.061
CC1=NOC(=O)/C1=C/c1ccc(O)cc1	0	0	0	0	-3.7	0.048
Cc1ccc(-c2cc(C(=O)Nc3cc(C)ccc3C)[nH]n2)c(O)c1	0	0	0	0	-	-
O=C(CCc1ccccc1)N1CCN(c2ccc([N+](=O)[O-])cc2)CC1	0	0	0	0	-3.6	0.063
COC(=O)C1=C(C)N(C)C(C)=C(C(=O)OC)C1c1ccc(C(=O)OC)cc1	0	0	0	0	-	-
Cc1cc(=O)[nH]c(SCC(=O)N(CCC#N)c2ccccc2)c1C#N	0	0	0	0	0	-
Cc1ccc(N=Cc2cc(Br)cc(Cl)c2O)cc1	0	0	0	0	3.4	0.1
O=C(CCn1c2c(c3ccccc31)CCCC2)NNC(=O)c1ccccc1C(=O)O	0	-	0	-	-	0

Source: PubChem (several laboratories)
